# Target: NT5C3L
# Assay: pooled miR-30 sensor sort-seq; sequence = guide strand
# Conditions: shRNA
row,Sequence,sensor-assay potency score (higher = more potent)
1,TAGAGCACTGACATGCTGTGGT,0.517
2,TATCTGAAACTTCTGAATCTTC,-0.418
3,TTGCATTGGACTCTCTAACCAC,-0.0742
4,TTGTGTGCTTTGGTCCACCATT,-1.32
5,TTGGACTCTCTAACCACCTGGG,0.443

# Target: NTHL1
# Assay: as above
# Conditions: shRNA
row,Sequence,sensor-assay potency score (higher = more potent)
1,TTTTTGTTCCTCATGGCACGGA,0.281
2,TCATCTGTCTGCAGGATGCTGT,-0.751
3,TTGATGTATTTCACCTTGCTCC,-0.737
4,TAGATGAGCTTGCCCAGCGTGG,-1.11
5,TTGGTTGCCTTCTTGGTCCACC,-0.633
6,TTCTTGGTCCACCTCAGCCTGT,-1.58
7,TATTTCACCTTGCTCCTCCAGA,-0.193
8,ATGTATTTCACCTTGCTCCTCC,0.0621
9,TTCTGTGCACATGCGTGTCCAC,-0.487
10,ATCAGTGACAGCAGCACCTGGT,-0.43
11,TTGACCAGCTGTTGCTGCCAGT,-1.05
12,TTTTCCTCGCTTCTGCTGCAGC,-0.814

# Target: NTM
# Assay: as above
# Conditions: shRNA
row,Sequence,sensor-assay potency score (higher = more potent)
1,TCTGTCTGCACCGAGCAGGTGT,-0.506
2,TTGCACAATGAGGTGGACCCTA,-0.498
3,TTGGCTTCTGAAATGTATGGTG,0.211
4,TTGTCTGTCTGCACCGAGCAGG,-0.782
5,TTCTTTCCTTCAATCAGTCTTT,-0.442
6,TTTGTCATCCTTGTACCACTGG,0.733
7,AATCAGTCTTTTGTCATCCTTG,-0.561
8,TTGCTCAGAAGGACCACGCGAG,-0.271
9,TTGAAGAAGATGAGTTTTGAGA,-0.515

# Target: NTRK2
# Assay: as above
# Conditions: shRNA
row,Sequence,sensor-assay potency score (higher = more potent)
1,TTTCCTAGACAAACTCGTCAGT,-0.24
2,TTCACTGCCACCAAGATCTTGT,0.258
3,TTGTTTGACAGCTGGTACCAGG,-0.771
4,TTCAACATCATCTTCGTTGATG,-0.198
5,TTTAGTACAGATGTATTTGGAC,-0.241
6,TATTAGGAACCGGATCACCTGC,-1.01
7,TTGATGTGCTGAACAAATGTGT,0.264
8,TATAGAACCACTGAAGCGCTGG,0.358
9,TCGTTGATGATTTCTAACCTTT,-0.793
10,TATGAAACAAAACAAAACCTTT,-1.09
11,TTGCCTTTCACAGTGAATGGAA,0.0334
12,TTTATCAGTGACGTCTGTGGAA,-0.0514

# Reference: the OligoGym collection
